± gives the standard deviation.
system: MILI (PIWIL2) piRISC loaded with L1MC piRNA (26 nt); assay: pre-steady-state target cleavage rate (min^-1); guide: L1MC piRNA 5'p-UAACUAAAUACUAUGCAAGCUGUAGG; MIWI and MILI are mouse PIWI proteins and EfPiwi is from a freshwater sponge; tags in brackets are library labels; higher = faster piRNA-guided slicing of the target; settings: auxiliary factor: 500 nM mouse GTSF1
Description: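 Cleave-'n-Seq: a library of target RNAs (target site embedded in constant flanks, ACAGCATTCCGCGTTAGTGATATCCG... 5' flank; DNA-blocked outside the site) at 0.1 nM was incubated with 1 nM active mouse MILI or MIWI piRISC (synthetic 5'-monophosphorylated piRNA guide) with or without 500 nM mouse GTSF1 at 33 °C for 1 min to 16 h. Uncleaved targets were sequenced and normalised to non-target controls, and the pooled three trials were fitted to a burst-and-steady-state model to give the pre-steady-state cleavage rate (min^-1; k3 is constrained to at most 1e-4). Sequence is the target site only; target names encode pairing extent (gX:gY) and contiguous / 1-mismatch / 2-mismatch / bulge geometry. Fits with R² ≤ 0 are excluded.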

| Sequence | pre-steady-state target cleavage rate |
| --- | --- |
| UCCUGGAACAGCUUGGAAAGUAUUUAGUUA | 0.125 ± 0.0077 |
| UCCUCCAUGAGCUUGCAUAGUAUUUAGAAA | 0.0637 ± 0.016 |
| UCCUGCUACAGCGUUGCAUAGUAUUUAGUUA | 0.267 ± 0.018 |
| UCCUGGAACAGCUCGCAUAGUAUUUAGUUA | 0.256 ± 0.012 |
| UCCUCCUACAGCUUCGAUAGUAUUUAGAAA | 0.0982 ± 0.019 |
| UCCUGCUACACCUUGCAUACUAUUUAGUUA | 0.0767 ± 0.022 |
| UCCUGGAUGUGCAACCAUAGUAUUUAGUAA | 0.00554 ± 0.0027 |
| UCCUGGAUGAGCUUGCAUAGUAUAAUGAAA | 0.00735 ± 0.0041 |
| UCCUGGAUCAGUUGCAUAGUAUUUAGUUA | 0.257 ± 0.016 |
| UCCUGGAUGUGCGUUGCAUAGUAUUUAGUUA | 0.145 ± 0.016 |
| UCCUGGAUGUGCUAGCAUAGUUUUUAGUUA | 0.0108 ± 0.0046 |
| UCCUGGAUCAGCUUGCAUACUAUUAAGUUA | 0.0204 ± 0.0077 |
| UCCUCCUACAGCUUGCAUAGUAUAUACAAA | 0.0968 ± 0.025 |
| UCCUGGAUGUCGUUGCAUAGUAUUUAGGUA | 0.0112 ± 0.0062 |
| UCCUGGAACAGCUUGCAUAGUAUCUUAGUUA | 0.267 ± 0.022 |
| UCCUGGUUGAGCUUGCAUAGUAUUUAGUUA | 0.179 ± 0.017 |
| UCCUGCUACAGUUUGCAUAGUAUUUAGUUA | 0.296 ± 0.015 |
| UCCUGGAUCAGGUUGCAUAGUAUUUAGAAA | 0.185 ± 0.029 |
| UCCUGGAUGAGCUUGCAUAGUAUUUAGUA | 0.223 ± 0.025 |
| UCCUGGAUCAGGUUGCAUAGAAUUUAGUUA | 0.0266 ± 0.0065 |
| UCCUGCUACAGCUACCAUAGUAUUUAGUUA | 0.233 ± 0.032 |
| UCCUCCAACAGCUUGGAUAGUAUUUAGUUA | 0.269 ± 0.0097 |
| UCCUGCUACUGCUUGCAAAGUAUUUAGUUA | 0.0928 ± 0.013 |
| UCCUGGUACAGCAUGCAUAGUAUUAAGUUA | 0.292 ± 0.06 |

same assay, conditions: auxiliary factor: none (no GTSF1)

| Sequence | pre-steady-state target cleavage rate |
| --- | --- |
| UCCUGGAACAGCUUGGAAAGUAUUUAGUUA | 0.00969 ± 0.0023 |
| UCCUGCUACAGCGUUGCAUAGUAUUUAGUUA | 0.01 ± 0.0033 |
| UCCUGGAACAGCUCGCAUAGUAUUUAGUUA | 0.00773 ± 0.0031 |
| UCCUGGAUCAGUUGCAUAGUAUUUAGUUA | 0.00796 ± 0.002 |
| UCCUGGAUGUGCGUUGCAUAGUAUUUAGUUA | 0.00925 ± 0.0032 |
| UCCUGGAUGUGCUAGCAUAGUUUUUAGUUA | 0.00466 ± 0.0027 |
| UCCUGGAACAGCUUGCAUAGUAUCUUAGUUA | 0.00791 ± 0.0019 |
| UCCUGGUUGAGCUUGCAUAGUAUUUAGUUA | 0.0113 ± 0.0033 |
| UCCUGCUACAGUUUGCAUAGUAUUUAGUUA | 0.0106 ± 0.0023 |
| UCCUGGAUGAGCUUGCAUAGUAUUUAGUA | 0.00747 ± 0.0025 |
| UCCUGGAUCAGGUUGCAUAGAAUUUAGUUA | 0.00431 ± 0.0021 |
| UCCUGCUACAGCUACCAUAGUAUUUAGUUA | 0.0038 ± 0.0024 |
| UCCUCCAACAGCUUGGAUAGUAUUUAGUUA | 0.00646 ± 0.0021 |
| UCCUGCUACUGCUUGCAAAGUAUUUAGUUA | 0.00523 ± 0.0021 |
| UCCUGGUACAGCAUGCAUAGUAUUAAGUUA | 0.0046 ± 0.003 |
